# Experimental data from the supplement of paper PMC7724964.
# T1: DOK1 151-256 IRS (domain begin residue: 151, domain end residue: 256), Q99704
# T1 chain: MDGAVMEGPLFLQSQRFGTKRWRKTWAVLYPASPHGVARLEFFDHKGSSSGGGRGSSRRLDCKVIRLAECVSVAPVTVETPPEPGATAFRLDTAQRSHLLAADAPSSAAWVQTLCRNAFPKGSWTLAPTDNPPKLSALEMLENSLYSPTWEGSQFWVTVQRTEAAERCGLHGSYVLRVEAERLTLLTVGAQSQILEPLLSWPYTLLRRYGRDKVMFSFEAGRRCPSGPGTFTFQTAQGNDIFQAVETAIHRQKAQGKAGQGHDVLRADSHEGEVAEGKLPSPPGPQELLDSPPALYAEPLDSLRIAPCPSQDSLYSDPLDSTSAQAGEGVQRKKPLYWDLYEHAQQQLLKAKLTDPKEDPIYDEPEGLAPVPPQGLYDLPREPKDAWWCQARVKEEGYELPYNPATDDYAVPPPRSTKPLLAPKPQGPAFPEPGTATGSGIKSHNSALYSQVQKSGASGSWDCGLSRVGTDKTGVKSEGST
# T2: DOK2 146-252 IRS (domain begin residue: 146, domain end residue: 252), O60496
# T2 chain: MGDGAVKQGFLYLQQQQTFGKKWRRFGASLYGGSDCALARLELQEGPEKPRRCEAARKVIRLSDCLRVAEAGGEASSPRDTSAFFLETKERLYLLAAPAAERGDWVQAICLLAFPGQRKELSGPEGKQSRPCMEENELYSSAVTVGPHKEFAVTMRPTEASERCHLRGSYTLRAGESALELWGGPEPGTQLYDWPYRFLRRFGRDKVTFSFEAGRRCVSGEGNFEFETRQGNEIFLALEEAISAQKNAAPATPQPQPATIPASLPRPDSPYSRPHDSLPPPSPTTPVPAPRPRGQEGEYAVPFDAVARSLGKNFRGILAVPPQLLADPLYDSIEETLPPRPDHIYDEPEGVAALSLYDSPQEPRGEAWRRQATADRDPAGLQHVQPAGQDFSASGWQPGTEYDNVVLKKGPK
# T3: DOK3 213-322 IRS (domain begin residue: 213, domain end residue: 322), Q7L591
# T3 chain: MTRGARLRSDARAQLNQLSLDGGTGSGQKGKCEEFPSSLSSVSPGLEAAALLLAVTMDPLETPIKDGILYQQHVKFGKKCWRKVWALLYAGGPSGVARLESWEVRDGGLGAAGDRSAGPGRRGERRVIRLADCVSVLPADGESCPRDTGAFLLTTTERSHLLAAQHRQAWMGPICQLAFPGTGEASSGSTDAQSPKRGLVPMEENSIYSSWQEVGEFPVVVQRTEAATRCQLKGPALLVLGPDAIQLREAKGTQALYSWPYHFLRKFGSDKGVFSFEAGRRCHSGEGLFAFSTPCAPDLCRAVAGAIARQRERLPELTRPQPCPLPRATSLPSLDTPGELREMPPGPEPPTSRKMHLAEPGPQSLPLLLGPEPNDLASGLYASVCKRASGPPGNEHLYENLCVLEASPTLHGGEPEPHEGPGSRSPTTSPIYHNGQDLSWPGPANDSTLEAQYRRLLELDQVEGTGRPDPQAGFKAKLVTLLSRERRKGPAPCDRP
# Tests used:
# Test in all cases: phage ELISA signal ratio (GST-PRM binding over GST background); higher = stronger binding of peptide-phage to the PRM
# [1] = target: T1, DOK1 151-256 IRS (domain begin residue: …
# Description: (§1)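 Phage-displayed random hexadecapeptides (Cys-free, flanked by invariant Gly linkers, fused to the M13 P8 major coat protein) were selected over 5 rounds against GST-fused human PRM domains. Individual clones from rounds 4-5 were tested by phage ELISA, and positive clones binding the target but not GST were sequenced. Values are the ELISA signal ratio of target over background (GST); the background signal is given separately.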
# [2] = target: T2, DOK2 146-252 IRS (domain begin residue: …
# Description: as §1
# [3] = target: DOK4 130-237 IRS (domain begin residue: 130, domain end residue: 237), Q8TEW6
# Description: as §1
# [4] = target: DOK5 130-237 IRS (domain begin residue: 130, domain end residue: 237), Q9P104
# Description: as §1
# [5] = target: DEPDC6 20-129 DEP (domain begin residue: 20, domain end residue: 129)
# Description: as §1
# [6] = target: T3, DOK3 213-322 IRS (domain begin residue: …
# Description: as §1
# Chain of DOK4 130-237 IRS (domain begin residue: 130, domain end residue: 237), Q8TEW6 (Q8TEW6 whole entry): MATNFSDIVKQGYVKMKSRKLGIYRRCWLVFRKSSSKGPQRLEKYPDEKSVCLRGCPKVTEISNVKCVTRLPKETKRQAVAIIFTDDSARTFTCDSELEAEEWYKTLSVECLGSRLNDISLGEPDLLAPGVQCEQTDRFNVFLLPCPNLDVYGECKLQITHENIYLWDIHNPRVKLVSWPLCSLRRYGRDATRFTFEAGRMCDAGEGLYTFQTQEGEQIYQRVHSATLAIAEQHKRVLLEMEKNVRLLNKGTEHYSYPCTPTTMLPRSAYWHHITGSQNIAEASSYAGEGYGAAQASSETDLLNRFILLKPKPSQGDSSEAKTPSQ
binder,measurement,setting,value
ADQWVWHYIMEMEQVR,phage ELISA signal ratio,[1],33
DEWTWHFVEQPWHMAG,phage ELISA signal ratio,[2],7.99
YETPEPQWLWVMNPIH,phage ELISA signal ratio,[3],14.6
WPEGIKYTWVKEHETE,phage ELISA signal ratio,[3],8.42
MWEWTDNPSYTIPGQQ,phage ELISA signal ratio,[3],7.86
DWVWTIPFEQVFSEVM,phage ELISA signal ratio,[4],4.96
WVWHDMHLSAPFQHQE,phage ELISA signal ratio,[1],3.72
DWPNYPANSWKYVTWA,phage ELISA signal ratio,[1],10.2
TMAWEWIGNDVYVSHD,phage ELISA signal ratio,[2],7.8
DLMVWYDNPYYHSEMI,phage ELISA signal ratio,[2],9.37
QMVWHYPWEATDTHGW,phage ELISA signal ratio,[1],33.5
MYTFEEMWMHWKLVEM,phage ELISA signal ratio,[5],23.6
DEWMLNETWIDYQELH,phage ELISA signal ratio,[1],20
VDDGDWVWVHVSQQFM,phage ELISA signal ratio,[1],31.2
YELSWTHTPWSHFIAT,phage ELISA signal ratio,[3],6.86
PYTWYENPLWVPSPME,phage ELISA signal ratio,[2],15.2
VVNEQHGWKWMILEHE,phage ELISA signal ratio,[2],20.7
QWMDLNDLQWTYNPWY,phage ELISA signal ratio,[3],11.2
VWDLDTSADYLWVWMG,phage ELISA signal ratio,[1],19.3
EWFMDASGYWNNLQVS,phage ELISA signal ratio,[1],7.98
WEWSQEIWLPPHMMVD,phage ELISA signal ratio,[6],12.3
EQQHDKFQMMMNIYKY,phage ELISA signal ratio,[5],23
QFIVWENEYYEHWGGK,phage ELISA signal ratio,[2],21.1
DLDFMWWDNPVHETDL,phage ELISA signal ratio,[2],16.8
EWVEWVSPWMVEHGDW,phage ELISA signal ratio,[2],17.8
MPWPMWEQYQQHMQWV,phage ELISA signal ratio,[1],19.7
FEWTSSPVWSDHQEHN,phage ELISA signal ratio,[3],11.5
NQLRFNPQWTVPNFRN,phage ELISA signal ratio,[6],3.31
VWEEVMTMEQWQWHNF,phage ELISA signal ratio,[6],5.77
VIWTWNPMAGMEAWNI,phage ELISA signal ratio,[3],5.11
YDQTGWAWVHEMQDMV,phage ELISA signal ratio,[1],8.33
EQLWWSNPLWTEGIEE,phage ELISA signal ratio,[2],16.1
WVTWDNSSLKWIDETY,phage ELISA signal ratio,[1],28
GVGWAKQIEWTVSPMM,phage ELISA signal ratio,[4],3.95
WNEWNEKEMLWESVEG,phage ELISA signal ratio,[1],37.8
DWEAWHHNVDFAWGWV,phage ELISA signal ratio,[1],9.3
EYKTMPWEEIMMPYNY,phage ELISA signal ratio,[6],3.85
DTKWNIVHWDWDTWVH,phage ELISA signal ratio,[1],16.4
DEWKWFDMVGTQTQTP,phage ELISA signal ratio,[2],16.8
MESAFQQVMLAYYQEL,phage ELISA signal ratio,[5],21.9
DDMIWQWQMNPIWMMD,phage ELISA signal ratio,[3],11.5
IEWTHTNWEWNKMETQ,phage ELISA signal ratio,[3],11.9
HLTGQEGDWIWHWLEN,phage ELISA signal ratio,[2],10.4
DLQWKWVYWHDLDDGE,phage ELISA signal ratio,[1],22.6
EHLRPEMDWTYVWWEH,phage ELISA signal ratio,[3],4.35
DWVWSDVGGHVPQVWD,phage ELISA signal ratio,[1],25
QWMGLSVEQFAMNPWY,phage ELISA signal ratio,[1],17.7
EPWVDWSESMWAWVNT,phage ELISA signal ratio,[1],17.6
PEQMEYWTWSPLHVSQ,phage ELISA signal ratio,[3],13.1
GDKSEWFRALLDEYLV,phage ELISA signal ratio,[5],21.6
MQMTFLDMMEQYRLME,phage ELISA signal ratio,[5],33.8
PGEMQESNWLWKFVDW,phage ELISA signal ratio,[1],29.1
WSEVWWTDLEGAMFWV,phage ELISA signal ratio,[1],16.2
GWDDQIWTWSPMYMPV,phage ELISA signal ratio,[3],19
EWMWMDNPGFHMTEAT,phage ELISA signal ratio,[2],13.6
GHNEIMTIQQHATWLY,phage ELISA signal ratio,[6],5.54
DNHWIWKEVNPMFMKD,phage ELISA signal ratio,[1],30.4
